Measurements as given in the supplement of paper PMC6805474.

The molecules below were run on Schistosoma mansoni schistosomula (LE) (assay: XTT viability relative to DMSO control; higher = more viable (less active)). Conditions: 72 h; 10 µM.
Protocol: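 XTT/PMS was then added for a further 24 h (72 h total) and A450 was read. % viability = (sample - heat-killed control)/(DMSO control - heat-killed control) x 100, from duplicate wells in two independent experiments.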

SMILES | XTT viability
Cc1cc(OCC(=O)Nc2ccc(C(C)C)cc2)n(C)c(=O)c1C#N | 82.3%
Cc1cc(NCC(C)C)c2n[nH]c(-c3ccccc3)c2n1 | 92.7%
Cc1[nH]c2ccccc2c1C(c1cccs1)N1CCN(C)CC1 (stereo not given) | 6.43%
CCC(NC(=O)c1ccccc1NC(=O)c1ccc(C)cc1)C(=O)OC (stereo not given) | 82.9%
CCc1cc(=O)n(C)c(SC(C)C(=O)Nc2ccc(F)cc2)n1 (stereo not given) | 115%
CCCc1ccc(S(=O)(=O)Nc2ccc(CN3CCN(CC4CC4)CC3)cc2)cc1 | 108%
CCCS(=O)(=O)N1CCC(CO)(Cc2ccccc2C(F)(F)F)CC1 | 95.7%
COc1ccc(OC(C)C(=O)Nc2ccc(Cl)cc2C)cc1 (stereo not given) | 97.2%
COc1cccc(-c2nc3c(N4CCCC4)cccc3n2CC2CCCN2)n1 (stereo not given) | 158%
O=C(NC1=NCCS1)c1sc2cc(F)ccc2c1Cl | 81%
O=C(NCCc1c[nH]c2ccccc12)c1cc2ccccc2oc1=O | 91.2%
CCOC(=O)c1c(NC(=O)c2c(F)c(F)c(F)c(F)c2F)sc(C(N)=O)c1C | -3.42%
Clc1ccc(CN2CCN(C3=NCCN3)CC2)cc1Cl | 81.9%
FC(F)(F)c1ccc(N(c2cccnc2)C2CCN(c3ccc(C(F)(F)F)cn3)CC2)cc1 | 77.5%
Cc1cnc(CCNC(=O)c2cc(-c3ccc(Cl)cc3)cs2)[nH]1 | 79.7%
Cc1noc(C)c1C(=O)N1CCCC(c2[nH]c3c(C)cccc3c2-c2ccncc2)C1 (stereo not given) | 67.5%
CS(=O)(=O)Cc1nc2ccccc2oc1=O | 355%
O=C(NCc1ccco1)N1CCN(Cc2ccc(Cl)s2)CC1 | 93.6%
O=C(Nc1nnc(-c2ccc(Cl)cc2)o1)c1cccc(C(F)(F)F)c1 | -9.98%
O=C(NC1CC1)c1ccc(CSCc2ccccc2Cl)o1 | 114%

SMILES | XTT viability
NCC(=O)N1CCn2c(nc(-c3ccccc3)c2Nc2ccc3c(c2)OCO3)C1 | 129%
CN1CCC(c2cc(-c3ccncc3)c(-c3ccc(F)cc3)[nH]2)CC1 | 94.6%
CCS(=O)(=O)N(Cc1ccco1)Cc1cc2ccc(C)cc2nc1O | 55.5%
COc1cc(NC(C)CCCN)c2ncccc2c1 (stereo not given) | 77.4%
CN1CCN(S(=O)(=O)c2ccc(-c3ccc4c(Nc5ccc6nn[nH]c6c5)ccnc4c3)cc2)CC1 | 152%
Nc1nc2ccc(-c3cncc(Oc4ccc(F)cc4)c3)cc2[nH]1 | 111%
Nc1ncnc2c1c(Cc1cccc3ccccc13)nn2CC1CCNCC1 | 96.2%
CC1CCCCN1C(=O)NCCc1coc(-c2ccc(F)cc2)n1 (stereo not given) | 131%
N=C(N)c1ccc(OCCCCCOc2ccc(C(=N)N)cc2)cc1 | 81.9%
Clc1ccc(-n2cc(COc3ccnc4ccccc34)nn2)cc1 | 103%
O=C1N(Cc2cc3ccccc3s2)CC2CN(Cc3ccccc3)CCN12 (stereo not given) | 87.2%
CCc1ccc(S(=O)(=O)Nc2cc(CN3CCN(CCC(C)C)CC3)ccc2C)cc1 | 85.8%
O=C(Nc1ccc(N2CCNCC2)cc1)c1ccn2ncc(-c3cccc(Cl)c3)c2n1 | 7.7%
Clc1cccc(C(c2ccc(CN3CCNCC3)cc2)n2ccnc2)c1 (stereo not given) | 76.1%
COc1nc2ccc(Br)cc2cc1[C@@H](c1ccccc1)[C@@](O)(CCN(C)C)c1cccc2ccccc12 | 7.23%
Nc1ncc(Br)cc1-c1nc2cc(Cl)cnc2[nH]1 | 131%
Cc1nn2c(O)c3c(nc2c1-c1ccc(F)cc1)CCCC3 | 113%
Cc1cc(O)nc(-n2nc(C)cc2C)n1 | 93.1%
CC(c1cc(Cl)cc(Cl)c1)N(C)c1ncc2c(N)nc(N)nc2n1 (stereo not given) | 42.2%
COc1cc(C(F)(F)F)nc2ccc(C)c(N)c12 | 79.3%
